Measurements taken from PubChem BioAssay (NCI).
About 79,000 compounds went through this panel and 15% of them were active in at least one assay; those are over-represented in the sample as a whole. Unmarked numbers belong to inactive results. The source made the active and inactive calls. Cut-off read from the data, not from the text of the source: active = growth inhibition above about 70%; inactive = the rest.

Test: NCI Yeast Anticancer Drug Screen. Data for the mgt1 strain (AID 153)
Settings: S. cerevisiae mgt1 mutant growth inhibition, active compounds read high
Description: Growth inhibition of yeast strains with defined genetic alterations is measured as a screen for potential anti-cancer activity. Selected strains with alterations in DNA damage repair or cell cycle control were exposed to compounds and growth inhibition was measured relative to vehicle treated controls. The strain used in this assay is mgt1

| SMILES | growth inhibition (at 1.2 µM) | growth inhibition (at 3.7 µM) | growth inhibition (at 11.0 µM) | growth inhibition (at 33.0 µM) | growth inhibition (at 100.0 µM) |
| --- | --- | --- | --- | --- | --- |
| O=[N+]([O-])c1ccc2nnnn2c1 | 0% | 2% | 4% | 23% | 18% |
| OC1C#CCSCC#C/C=C\1 (stereo not given) | 9% | 2% | 14% | 43% | 95% (active) |
| CN(C)N=Nc1ccc(NC=O)cc1 | 20% | 27% | 23% | 88% (active) | 99% (active) |
| O=C(Nn1c(-c2ccccc2)nc2ccccc2c1=O)c1ccc(Cl)cc1 | -4% | -19% | -17% | 50% | 94% (active) |
| O=CC(=C(I)I)c1ccccc1 | 17% | 50% | 98% (active) | 99% (active) | 93% (active) |
| S=c1[nH]nc(Cc2ccccc2)c(=S)[nH]1 | 23% | 47% | 83% (active) | 97% (active) | 97% (active) |
| CCCCCC(=O)C(C)(c1nc2n(c1O)/C(=N/C(=O)Nc1ccc(Cl)cc1)N=N2)c1nc2n(c1O)/C(=N/C(=O)Nc1ccc(Cl)cc1)N=N2 | 2% | 4% | -5% | 9% | 57% |
| O=C(/C(=C/c1ccccc1)CBr)c1ccccc1 | -1% | 7% | 49% | 95% (active) | 99% (active) |
